Records with an inconclusive call do not appear. Calls of active or inactive are those of the source. Rule for the calls: active = hit-call score of the fitted dose curve at least 0.9, where 1 is the maximum; inconclusive = response in the unintended direction; inactive = score below 0.9.

Sequence of human RAR-related Orphan Receptor gamma (RORg), RORC (gene 6097) (P51449 whole entry, looked up, the tested form may be a part): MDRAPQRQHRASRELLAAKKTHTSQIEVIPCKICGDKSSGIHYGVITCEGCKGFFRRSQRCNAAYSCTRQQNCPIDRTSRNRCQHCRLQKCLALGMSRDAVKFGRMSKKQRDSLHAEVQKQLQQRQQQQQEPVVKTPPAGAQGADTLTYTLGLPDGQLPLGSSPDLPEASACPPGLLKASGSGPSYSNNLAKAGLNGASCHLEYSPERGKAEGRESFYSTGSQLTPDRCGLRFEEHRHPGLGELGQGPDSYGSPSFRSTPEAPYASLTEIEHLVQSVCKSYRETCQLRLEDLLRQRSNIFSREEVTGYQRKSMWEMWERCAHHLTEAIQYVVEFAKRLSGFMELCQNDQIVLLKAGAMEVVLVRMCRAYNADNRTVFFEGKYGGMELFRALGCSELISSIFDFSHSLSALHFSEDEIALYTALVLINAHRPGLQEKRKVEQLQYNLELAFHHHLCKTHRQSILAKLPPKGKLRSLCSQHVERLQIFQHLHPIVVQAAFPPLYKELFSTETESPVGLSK

One assay addresses human RAR-related Orphan Receptor gamma (RORg), RORC (gene 6097) (UniProt P51449). Put plainly: ATG_RORg_TRANS: Attagene TRANS-FACTORIAL HepG2 Assay for human RAR-related Orphan Receptor gamma (RORg) (AID 2283011). Summed up: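 HepG2 cells transiently transfected with GAL4-UAS reporter units and chimeric RORg-Gal4 construct; after 24 h chemical exposure, reporter mRNA measured by RT-PCR with fluorescent capillary electrophoresis, gain of signal fitted against DMSO.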
Turning to `COC(=O)c1ccc(C=O)cc1`, the compound was called inactive. Take `CC(=O)c1ccccc1N`: the compound was called inactive. Take `N#Cc1ccccc1O`: the call was inactive. Same read-out and setting: to `O=c1cccc[nH]1` belongs “inactive”; to `CCCCCC/C=C/CCCCCCCC(=O)O`, “inactive”. For `O=C(Cl)C(F)(F)C(F)(F)C(F)(F)C(F)(F)C(F)(F)C(F)(F)C(F)(F)F`, the compound was called inactive. Take `O=C1C=CC(=O)N1c1ccc(Cc2ccc(N3C(=O)C=CC3=O)cc2)cc1`: the compound was classed as inactive. For the compound `Cc1cc(O)c(C(C)(C)C)cc1C(C)(C)C`, the compound was classed as inactive. Consider `Cc1ccc([N+](=O)[O-])c(C)c1`, for which the compound was classed as inactive. Consider `CC(C)(C)c1cc(CCC(=O)OCC(COC(=O)CCc2cc(C(C)(C)C)c(O)c(C(C)(C)C)c2)(COC(=O)CCc2cc(C(C)(C)C)c(O)c(C(C)(C)C)c2)COC(=O)CCc2cc(C(C)(C)C)c(O)c(C(C)(C)C)c2)cc(C(C)(C)C)c1O`, for which the outcome was inactive. As for `CCc1cccc(C)c1N(C(=O)C(=O)O)C(C)COC` (configuration not stated), the compound was classed as inactive. As to `Brc1ccccn1`, the compound was classed as inactive.

In another assay the target is Retinoic acid receptor RXR-alpha (Homo sapiens) (UniProt P19793). Put plainly: ATG_RXRa_TRANS: Attagene TRANS-FACTORIAL HepG2 Assay for human Retinoid X Receptor alpha (RXRa) (AID 2283012). An outline of the steps: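 TRANS format reporting activity of exogenous RXRa-Gal4 chimera in transiently transfected HepG2, 24 h exposure. Reporter transcripts quantified by RT-PCR with capillary electrophoresis, with gain of signal scored relative to DMSO.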
Sequence of Retinoic acid receptor RXR-alpha (Homo sapiens) (P19793 whole entry, looked up, the tested form may be a part): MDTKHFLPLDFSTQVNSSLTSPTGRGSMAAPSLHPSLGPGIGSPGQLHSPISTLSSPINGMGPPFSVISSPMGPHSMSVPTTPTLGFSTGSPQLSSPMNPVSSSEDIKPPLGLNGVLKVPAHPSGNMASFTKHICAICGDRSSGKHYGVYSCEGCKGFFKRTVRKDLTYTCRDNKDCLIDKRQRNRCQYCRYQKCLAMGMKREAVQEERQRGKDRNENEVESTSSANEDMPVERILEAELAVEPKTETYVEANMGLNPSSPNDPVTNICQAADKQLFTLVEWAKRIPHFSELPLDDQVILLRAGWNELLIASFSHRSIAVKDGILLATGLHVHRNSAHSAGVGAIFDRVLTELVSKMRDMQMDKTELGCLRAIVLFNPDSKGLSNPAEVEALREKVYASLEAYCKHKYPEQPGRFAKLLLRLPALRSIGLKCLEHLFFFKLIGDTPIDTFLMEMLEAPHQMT
With `CC(C)C(=O)OCc1ccccc1`, the outcome was inactive. Still for that read-out and setting: to `CCC(C)CO` (configuration not stated) belongs “inactive”. Consider `CC(=O)c1ccccc1N`, for which the compound was classed as inactive. Consider `N#Cc1ccccc1O`, for which the call was inactive. For the compound `CCCCC(CC)COC(=O)c1ccc(N(C)C)cc1` (configuration not stated), the call was inactive.

For the compound `O=c1cccc[nH]1`, the result was inactive. Turning to `CCCCCC/C=C/CCCCCCCC(=O)O`, the half-maximal activity concentration (AC50) (usually the concentration giving half of the maximal activity seen) is 100 µM (active). Turning to `C[C@]12CC[C@H]3C(=CCc4cc(O)ccc43)[C@@H]1CCC2=O`, the compound was called inactive. In the case of `O=C(Cl)C(F)(F)C(F)(F)C(F)(F)C(F)(F)C(F)(F)C(F)(F)C(F)(F)F`, the outcome was inactive.

`OCC(O)CC(F)(F)C(F)(F)C(F)(F)C(F)(F)C(F)(F)C(F)(F)C(F)(F)C(F)(F)F` (configuration not stated): the result was inactive. On to `CCOC(OCC)OCC`, for which the compound was called inactive. `O=C1C=CC(=O)N1c1ccc(Cc2ccc(N3C(=O)C=CC3=O)cc2)cc1`: the outcome was inactive.

As to `COc1ccccc1C=O`, the outcome was inactive.

As to `O=S(=O)(O)c1ccc(Cl)cc1`, the compound was classed as inactive. With `CCC/C=C/CO`, the compound was classed as inactive. With `CCc1cc(Cc2cc(CC)c(N)c(CC)c2)cc(CC)c1N`, the result was inactive.

With `O=S(=O)(Cl)C(F)(F)C(F)(F)C(F)(F)C(F)(F)C(F)(F)C(F)(F)C(F)(F)C(F)(F)F`, the call was inactive. For `NS(=O)(=O)C(F)(F)C(F)(F)C(F)(F)C(F)(F)C(F)(F)C(F)(F)F`, the compound was called inactive. On to `Cc1cc(O)c(C(C)(C)C)cc1C(C)(C)C`, for which the concentration at half-maximal activity (AC50) is 7.4 µM (active). On to `NC(=O)C(F)(F)C(F)(F)C(F)(F)C(F)F`, for which the compound was classed as inactive. Consider `CC(C)OC=O`, for which the compound was classed as inactive. For `CN(N=O)C(=O)N[C@@H]1[C@@H](O)[C@H](O)[C@@H](CO)O[C@@H]1O`, the compound was classed as inactive. For the compound `Nc1c(Br)cc([N+](=O)[O-])cc1Br`, the result was inactive.

On to `Cc1ccc([N+](=O)[O-])c(C)c1`, for which the compound was called inactive. `CCCCOC(=O)[C@H](C)O`: the compound was classed as inactive. With `O=C(O)C(F)(F)C(F)(F)C(F)(F)C(F)(F)C(F)(F)C(F)(F)C(F)F`, the compound was classed as inactive. The same measure, in the same setting: to `CNS(=O)(=O)C(F)(F)C(F)(F)C(F)(F)C(F)(F)C(F)(F)C(F)(F)C(F)(F)C(F)(F)F` belongs “inactive”; to `CCc1cccc(C)c1N(C(=O)C(=O)O)C(C)COC` (configuration not stated), “inactive”; to `Brc1ccccn1`, “inactive”. For `Cc1cc(C)c(O)c(C(C)(C)C)c1`, the compound was classed as inactive.

The values above are taken from PubChem BioAssay (EPA / NIEHS).
